# Test results from PubChem BioAssay (NCATS).
# Activity calls are given as the source filed them. The call rests on the fitted dose curve; in most records, active means well fitted curve in the direction sought with a large enough effect; inconclusive means small, poorly fitted or top-dose-only effect, or effect the other way, or another doubt; inactive means no such curve, though single readings can be large or run the other way.
# Experiment: Inducers of the Endoplasmic Reticulum Stress Response (ERSR) in human glioma: Validation (AID 504836); further: 0% is about no effect
# Details: human glioma cells, ER stress response reporter; series mostly up to 38.3 µM; activation: at the top concentration
# Summary of the method: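 Stably transfected U87-MG glioma cells carrying a GRP78-based luciferase sensor; 16 h compound incubation. Luminescence end-point read 10 min after Bright-Glo addition at room temperature.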
row,SMILES,activation
1,OCCN(CCO)c1nc(N2CCCCC2)c2nc(N(CCO)CCO)nc(N3CCCCC3)c2n1,-3.53% (inactive)
2,Cc1[nH]c(=O)c(C#N)cc1-c1ccncc1,-2.85% (inactive)
3,CN/C(=C\[N+](=O)[O-])NCCSCc1ccc(CN(C)C)o1,0.197% (inactive)
4,Nc1nc2c(ncn2COCCO)c(=O)[nH]1,-1.22% (inactive)
5,O=c1n(CCCN2CCN(c3cccc(Cl)c3)CC2)nc2ccccn12,0.597% (inactive)
6,CC(C)NCC(O)COc1ccc(CCOCC2CC2)cc1 (configuration not stated),-0.458% (inactive)
7,O=c1c(O)c(-c2ccc(O)c(O)c2)oc2cc(O)cc(O)c12,7.54% (inactive)
8,CC(=O)[C@]1(O)Cc2c(O)c3c(c(O)c2[C@@H](O[C@H]2C[C@H](N)[C@H](O)[C@H](C)O2)C1)C(=O)c1ccccc1C3=O,-7.63% (inactive)
9,Cc1cccc(C)c1OCC(C)N (configuration not stated),-5.14% (inactive)
10,COC(=O)C1=C(C)NC(C)=C(C(=O)OCCN(C)Cc2ccccc2)C1c1cccc([N+](=O)[O-])c1 (configuration not stated),-4.69% (inactive)
11,COC(=O)[C@H]1[C@H]2C[C@@H]3c4[nH]c5cc(OC)ccc5c4CCN3C[C@H]2C[C@@H](OC(=O)c2cc(OC)c(OC)c(OC)c2)[C@@H]1OC,-1.51% (inactive)
12,CC[N+](C)(C)c1cccc(O)c1,-2.23% (inactive)
13,COC(=O)Nc1nc2ccc(C(=O)c3cccs3)cc2[nH]1,-2.66% (inactive)
14,COc1ccccc1OCCNCC(O)COc1cccc2[nH]c3ccccc3c12 (configuration not stated),-1.63% (inactive)
15,Nc1ncn([C@@H]2O[C@H](CO)[C@@H](O)[C@H]2O)c(=O)n1,-7.34% (inactive)
16,CCCN1C[C@H](CSC)C[C@@H]2c3cccc4[nH]cc(c34)C[C@H]21,-0.831% (inactive)
17,CC(C(=O)O)c1cccc(C(=O)c2ccccc2)c1 (configuration not stated),-1.11% (inactive)
